Measured values reported in PubChem BioAssay (EPA / NIEHS).
Inconclusive results are not listed. Calls of active or inactive are those of the source. How the source made its calls: active means hit-call score of the fitted dose curve at least 0.9, where 1 is the maximum; inconclusive means response in the unintended direction; inactive means score below 0.9.

assay: ACEA_ER_AUC_viability: ACEA Biosciences xCELLigence Real-Time Cell Analysis on Estrogen Receptor Agonism for Viability (AID 2283782)
Outline: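 Read-out: real-time electrical impedance (RT-CES) area under curve, loss of signal taken as reduced viability, normalized to DMSO baseline. T-47D cells, charcoal-stripped serum medium, compounds up to 100 uM final, continuous exposure, 80 h.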

SMILES | outcome | AC50
CC(=N[Si](C)(C)C)O[Si](C)(C)C | inactive | –
CCCCC(CC)COC(=O)COc1ccc(Cl)cc1C (centres undefined) | inactive | –
CCCCCCCC1CCCC1=O (centres undefined) | inactive | –
C=COCC1CCC(COC=C)CC1 (centres undefined) | inactive | –
C=CCOC(=O)/C=C\C(=O)OCC=C | – | 94.9 µM (active)
CC(=O)OC/C=C(C)/C=C/C=C(C)/C=C/C1=C(C)CCCC1(C)C | – | 68.5 µM (active)
CN(C)c1ccc(C=O)cc1 | inactive | –
CC(=O)OCC=C(C)CCC=C(C)CCC=C(C)C | inactive | –
CCCC1CCOC(C)S1 (centres undefined) | inactive | –
CCOC(=O)CCCCCCCCC(=O)OCC | inactive | –
C[C@H](CCC(=O)O)[C@H]1CC[C@H]2[C@@H]3CC[C@@H]4C[C@H](O)CC[C@]4(C)[C@H]3CC[C@]12C | – | 85.2 µM (active)
NS(=O)(=O)c1cc(C(=O)O)c(NCc2ccco2)cc1Cl | inactive | –
CCCOC(=O)CC | inactive | –
C=CCS(=O)(=O)O | inactive | –
CCCCCCCCCCCCCCCCCC(=O)OCCCCCCCCCCCCCC(C)C | – | 77 µM (active)
CC/C=C\CCCCCCCCCCOC(C)=O | inactive | –
NC(=O)NC(N)=O | inactive | –
C=C1CC[C@H]2O[C@]2(C)CC[C@@H]2[C@@H]1CC2(C)C | inactive | –
CCCCOCC(C)OCC(C)O (centres undefined) | inactive | –
O=C1CCCCCCCCCCCC(=O)OCCO1 | – | 71.8 µM (active)
CCOC(=O)COC(=O)c1ccccc1C(=O)OCC | inactive | –
CCCCCCCCSCc1cc(C)c(O)c(CSCCCCCCCC)c1 | inactive | –
CC1=CC[C@@H]2C[C@H]1C2(C)C | – | 18.7 µM (active)
CC(C)CCOC(=O)CC(C)C | inactive | –
